RORg inh: qHTS for inhibitors of ROR gamma transcriptional activity; Drosophila S2 Gal4-RORgamma UAS-luciferase reporter, 20 h; Potency, µM (series often up to 53.6 µM), inactives show top-dose activity change, negative = inhibition, actives largely listed as inhibitors; 310,000 compounds, 5.4% hits; also: potency is read from the fitted curve at half-maximal effect; nearly all actives have a fitted effect of over 60% in size
Target sequence (P51450 whole entry, looked up, the tested form may be a part): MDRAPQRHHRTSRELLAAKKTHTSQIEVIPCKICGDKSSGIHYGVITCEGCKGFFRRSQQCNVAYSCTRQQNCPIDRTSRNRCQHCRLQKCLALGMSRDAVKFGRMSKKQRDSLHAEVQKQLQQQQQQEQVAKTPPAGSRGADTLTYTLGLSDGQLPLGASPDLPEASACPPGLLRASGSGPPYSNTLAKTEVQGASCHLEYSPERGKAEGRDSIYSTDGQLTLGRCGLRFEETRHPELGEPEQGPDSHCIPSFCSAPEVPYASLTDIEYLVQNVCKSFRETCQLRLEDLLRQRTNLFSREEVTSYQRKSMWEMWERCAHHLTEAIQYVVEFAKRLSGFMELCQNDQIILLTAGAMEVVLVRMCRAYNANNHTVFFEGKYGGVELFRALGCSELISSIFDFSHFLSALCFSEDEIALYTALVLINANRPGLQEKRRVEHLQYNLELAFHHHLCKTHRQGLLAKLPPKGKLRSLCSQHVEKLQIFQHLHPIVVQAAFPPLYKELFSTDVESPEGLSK
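Read-out: Photinus luciferase luminescence; inhibitors lower reporter signal. Insect Schneider cells with Gal4-ROR gamma fusion under metallothionein promoter, UAS reporter; 700 uM final copper sulfate induction, 20 hr, ambient temperature.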
DT40 TDP1 CPT: qHTS for Inhibitors of human tyrosyl-DNA phosphodiesterase 1 (TDP1): qHTS in cells in presence of CPT | chicken DT40 Tdp1-/-;hTDP1 cells + 20 nM CPT, ATP luminescence, 48 h | 420,000 compounds, 12% hits | Potency, µM (doses to about 46.2 µM), without a hit: at the top dose activity change, negative = growth inhibition, usual class: inhibitors; also: potency is read from the fitted curve at half-maximal effect; nearly all actives have a fitted effect of over 55% in size
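Cell growth measured by CellTiter-Glo luminescence after a minimum 48 h, 37 C compound exposure with 20 nM CPT in Tdp1-knockout DT40 cells stably expressing hTDP1, seeded 400/well; qHTS titration format.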
LDHA inh: qHTS assay for inhibitors of human lactate dehydrogenase. purified LDHA, NADH/diaphorase-resazurin fluorescence; hits give low values. activity change, % (values are at about 110 or 230 µM). 480,000 compounds, 0.15% hits. AID 1347041, 2019; in the data active = activity change below about -30%; inconclusive = mostly about -25% to -30%;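 also: plate controls were DMSO wells for no effect and wells without enzyme for full effect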
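Remaining NADH was detected by diaphorase (0.133 mg/mL) converting 37 µM resazurin to fluorescent resorufin, read at 0 and 20 minutes. The preceding 5-minute room-temperature reaction used 2 nM LDHA, 0.2 mM sodium pyruvate and 0.06 mM NADH at pH 7.4.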
TDP1 cell noCPT: qHTS for Inhibitors of human tyrosyl-DNA phosphodiesterase 1 (TDP1): qHTS in cells in absence of CPT. DT40 Tdp1-/- hTDP1 cells, no CPT, ATP luminescence, 48 h. Potency, µM (titrated, usually from 46.2 µM), without a hit: at the top dose activity change, negative = growth inhibition, usual class: inhibitors. 420,000 compounds, 15% hits. AID 686978, 2013; also: potency is read from the fitted curve at half-maximal effect; nearly all actives have a fitted effect of over 55% in size
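Growth of hTDP1-complemented DT40 Tdp1-knockout cells is measured by ATP luminescence after at least 48 hr compound exposure at 37 °C, with DMSO substituting for the 20 nM CPT used in the parallel screen.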
Gal4-VP16 FLuc: VP16 counterscreen qHTS for inhibitors of ROR gamma transcriptional activity; 310,000 compounds, 3.5% hits; Potency, µM (top dose mostly 53.6 µM), for the others: top-dose activity, negative = inhibition, usual class: inhibitors; AID 2546, 2010; Drosophila S2 Gal4-VP16 UAS-luciferase, luminescence, 20 h;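 also: Gal4-VP16 expression switched on by copper sulfate through the metallothionein promoter; potency is read from the fitted curve at half-maximal effect; nearly all actives have a fitted effect of over 50% in size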
IL1B secr inh: qHTS for Inhibitors of Inflammasome Signaling: IL-1-beta AlphaLISA Primary Screen | 360,000 compounds, 4.7% hits | THP-1 LPS/ATP IL-1B secretion, AlphaLISA, 16 h; hits give low values | activity change, % at 57.5 µM; in the data active = activity change below about -50%; inconclusive = mostly about -30% to -49%
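Secreted IL-1B measured by AlphaLISA bead assay after 16 h compound exposure of THP-1 cells; compounds (final up to 57.5 uM) added 1 h before LPS (250 ng/mL) and ATP (1.25 mM) stimulation; lower signal means less secretion.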
Numbers without * were called inactive; [ ] = another dose, or the depositor's remark. This is a sample that favours compounds with a hit; in the whole collection about 18% have one here. Unless noted, calls follow the shape of the dose curve; as a rule, active = well fitted curve in the direction sought with a large enough effect; inconclusive = small, poorly fitted or top-dose-only effect, or another doubt; inactive = no such curve, though single readings can be large; an effect the other way counts as inactive or inconclusive. Unless noted, % is scaled to controls: 0 for no effect and ±100 for the full control effect.

Screening COc1ccc(-c2csc(NCCc3nc4cc(Cl)c(Cl)cc4n3CCCO)n2)cc1 returned DT40 TDP1 CPT inconclusive, LDHA inh 0, TDP1 cell noCPT 18µM* and IL1B secr inh -58*.
Screening CCOC(=O)C1=C(c2ccccc2)NC(=S)NC1c1ccc(C)cc1 (stereo not drawn) returned LDHA inh 7.
Screening CC1CCCN(S(=O)(=O)c2ccc(NC(=O)CN3CCCCC3)cc2)C1 (stereo not drawn) returned RORg inh 3%, DT40 TDP1 CPT -26%, LDHA inh -9, TDP1 cell noCPT -24%, Gal4-VP16 FLuc 4% and IL1B secr inh -4.
For CSc1ccc(C2CC(=O)Nc3c2cnn3-c2nc3ccccc3s2)cc1 (stereo not drawn) the results were LDHA inh -1.
Screening CC(=O)c1cccc(Nc2cc(C)nc3c(C)cc(C)cc23)c1 returned RORg inh 3%, DT40 TDP1 CPT inconclusive, LDHA inh -1, TDP1 cell noCPT 15µM*, Gal4-VP16 FLuc -18% and IL1B secr inh -53*.
For Cc1cccc(-c2n[nH]c(=S)n2/N=C/c2ccc(C)o2)c1 the results were RORg inh inconclusive, DT40 TDP1 CPT -2%, LDHA inh -1, TDP1 cell noCPT 4%, Gal4-VP16 FLuc 11µM* and IL1B secr inh 43.
`CCn1c(=NC(=O)CSC(C)=O)sc2cc(OC)ccc21` gave RORg inh 10µM*, DT40 TDP1 CPT inconclusive, LDHA inh 1, TDP1 cell noCPT inconclusive, Gal4-VP16 FLuc inconclusive and IL1B secr inh 25.
For Cc1cc(Cl)ccc1OCC(=O)NC1CCN(C2CC2)CC1 the results were LDHA inh -2.
CC1CCN(c2ncnc3ccccc23)CC1 was read as RORg inh inconclusive, DT40 TDP1 CPT 13µM*, LDHA inh -2, TDP1 cell noCPT 23µM*, Gal4-VP16 FLuc inconclusive and IL1B secr inh -27.
Screening CCOc1ccc(-c2cc(C(=O)NCc3ccc(OC)cc3)c3c(-c4ccc(F)cc4)[nH]nc3n2)cc1 returned DT40 TDP1 CPT 0%, LDHA inh -7 and TDP1 cell noCPT 0%.
Screening CCc1nn2c(=O)cc(CN(CC)CC)nc2s1 returned LDHA inh -5.
Cn1ccc2c(-c3ccc(CO)cc3)cc3c(c21)C1CCC3C1 (stereo not drawn) was read as DT40 TDP1 CPT 18µM*, LDHA inh -3, TDP1 cell noCPT inconclusive and IL1B secr inh 38.
COc1ccc(C(=O)CCS(=O)(=O)c2ccc(F)cc2)cc1OC was read as RORg inh -5% and Gal4-VP16 FLuc -11%.
`CCCc1cc(=O)[nH]c(SCc2nc(-c3ccc(C)c(F)c3)no2)n1` gave LDHA inh 4.
`COc1ccccc1CNC(=O)C1CCN(Cc2nc(-c3cccc(Cl)c3)oc2C)CC1` gave RORg inh -4%, DT40 TDP1 CPT 21µM*, LDHA inh -13, TDP1 cell noCPT inconclusive, Gal4-VP16 FLuc -8% and IL1B secr inh -28.
`COc1cc(C=C(c2nc3ccccc3s2)c2nc3ccccc3s2)ccc1O` gave RORg inh 1%[10 µM], DT40 TDP1 CPT -18%, LDHA inh 12, TDP1 cell noCPT -28%, Gal4-VP16 FLuc 6% and IL1B secr inh -90*.
`CCOc1cc2[nH]c(=S)n(Cc3ccc(C(=O)NCCCN(CC)CC)cc3)c(=O)c2cc1OCC` gave RORg inh 4%, DT40 TDP1 CPT inconclusive, LDHA inh -2, TDP1 cell noCPT inconclusive, Gal4-VP16 FLuc -11% and IL1B secr inh 57.
`CC(NC(=O)CCCc1c[nH]c2ccccc12)c1cccc(F)c1` (stereo not drawn) gave LDHA inh 7.
For O=C(N/N=C/c1cccs1)c1c[nH]c2ccccc12 the results were RORg inh inconclusive, DT40 TDP1 CPT inconclusive, LDHA inh -9, TDP1 cell noCPT 12µM*, Gal4-VP16 FLuc 15% and IL1B secr inh -10.
`Cc1ccc(OCC(=O)Nc2ccc(N3CCN(C(=O)c4ccco4)CC3)cc2)cc1C` gave RORg inh 31%, DT40 TDP1 CPT inconclusive, LDHA inh -5, TDP1 cell noCPT inconclusive, Gal4-VP16 FLuc -10% and IL1B secr inh -82*.
Screening COc1ccc(OCCCC(=O)Oc2ccc3oc4ccccc4c3c2)cc1 returned LDHA inh 3.
Screening Cc1nn(-c2ccc(N3CCCC3)nn2)c(C)c1CCC(=O)NCCc1ccco1 returned LDHA inh 8.
Screening Cc1cccc(NC(=O)CN2CCN(CC(=O)Nc3ccc(-c4ccccc4)cc3)CC2)c1C returned RORg inh inconclusive, DT40 TDP1 CPT inconclusive, LDHA inh 2, TDP1 cell noCPT inconclusive, Gal4-VP16 FLuc -4% and IL1B secr inh -10.
COc1ccc(OC)c(/C=N/NC(=O)c2ccc(=O)[nH]n2)c1 was read as RORg inh -35%, DT40 TDP1 CPT 3%, LDHA inh -8, TDP1 cell noCPT -10%, Gal4-VP16 FLuc -13% and IL1B secr inh 5.
For CC1=CCC2C(=O)N(C(C)c3ccccc3)C(=O)C2C1 (stereo not drawn) the results were RORg inh 6%, DT40 TDP1 CPT -2%, LDHA inh -8, TDP1 cell noCPT -2%, Gal4-VP16 FLuc 4% and IL1B secr inh -7.
Screening CCN(CC)CC(=O)Nc1sc2c(c1C(=O)c1ccccc1OC)CCC2 returned RORg inh 4µM*, DT40 TDP1 CPT 16µM*, LDHA inh -3, TDP1 cell noCPT 15µM*, Gal4-VP16 FLuc 10µM* and IL1B secr inh -53*.
`Cc1ccc(C(=O)Nc2ccccc2C(=O)NCc2ccco2)cc1S(=O)(=O)N1CCCCC1` gave RORg inh -7%, DT40 TDP1 CPT inconclusive, LDHA inh -3, TDP1 cell noCPT 16µM*, Gal4-VP16 FLuc inconclusive and IL1B secr inh 2.
FC(F)c1n[nH]c(C(F)F)c1Cl was read as LDHA inh 7.
For COc1ccc2c(c1)c(C(C(=O)O)N1CCN(C(C)=O)CC1)cn2CC(=O)O (stereo not drawn) the results were LDHA inh 8.
Screening CCCCN1CC(c2nc3ccccc3n2CCCCOc2cc(C)cc(C)c2)CC1=O (stereo not drawn) returned DT40 TDP1 CPT 12µM*, LDHA inh 2 and TDP1 cell noCPT 7.3µM*.
Screening COc1ccc(F)cc1-c1cc(C(=O)NCc2cc(C(F)(F)F)cc(C(F)(F)F)c2)[nH]n1 returned DT40 TDP1 CPT 18µM*, LDHA inh -3, TDP1 cell noCPT inconclusive and IL1B secr inh -12.
